The panel holds about 83,000 compounds, 20% with a hit somewhere; the sample as a whole holds those more often.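 Percent growth is the endpoint: 0 to 100 indicates growth inhibition (40 means 60% inhibition), 0 means no net growth, and negative values indicate cell death.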 Active and inactive are the calls of the source. How the source made its calls: active means growth percent below 10; inactive means the rest.

The test system of the experiment is MDA-MB-468 breast. Nature of the experiment: NCI-60 one-dose screen, 48 h (100 = growth as untreated, 0 = no growth, -100 = all killed). To be noted: 10 µM unless noted.
`CC(C)(C)CC(C)(C)Nc1c(-c2c(O)c3ccccc3oc2=O)nc2sccn12`: the growth was 86.6% (inactive).

As to `Nc1nc(N)c2c(n1)NC(c1ccc(Cl)cc1)CC(c1ccc(Nc3nc(NCCO)nc(Nc4ccc(Cl)cc4)n3)cc1)=N2` (stereo not given), the growth was -29% (active).

Regarding `O=C(C[C@]1(O)C(=O)Nc2ccccc21)c1cccc(C(F)(F)F)c1`, the growth was 83.9% (inactive).

In the case of `O=C(c1ccccc1)C1OC1c1ccc([N+](=O)[O-])cc1` (stereo not given), the growth was 29.2% (inactive).

Turning to `COc1ccc(-c2nnc(SCC(=O)N3CCN(c4cc5c(cc4F)c(=O)c(C(=O)O)cn5C4CC4)CC3)o2)cc1OC`, the growth was 96.4% (inactive).

`C=CCn1c2ccccc2c2c3c(c4c5ccccc5n(CC=C)c4c21)C(=O)N(O)C3=O`: the growth is 24% (inactive).

As to `COc1ccc(/C(=C\c2cc(OC)c(OC)c(OC)c2)C(=O)N2CCNCC2)cc1`, the growth was 94.3% (inactive).

In the case of `COc1ccc(CN2C(=O)/C(=C/c3nc(CO)cs3)SC2=S)cc1`, the growth was 31.7% (inactive).

For the molecule `COc1ccc(S(=O)(=O)Nc2cc(/C=C\c3cc(OC)c(OC)c(OC)c3)ccc2OC)cc1`, the growth was 7.65% (active).

Take `CCOC(=O)/C=C1\SC(=Nc2ccc(C#N)cc2)N(CCN2C(=O)/C(=C/C(=O)OCC)SC2=Nc2ccc(C#N)cc2)C1=O`: the growth was 55.3% (inactive).

Consider `CCCCCCCC/C=C\CCCCCCCCOc1ccccc1CCOP(=O)(O)OCC[N+](C)(C)C`, for which the growth is 61.9% (inactive).

For the molecule `C=CCNC(=S)N/C=C(/C(=O)c1ccccc1)c1ccccc1`, the growth was 102% (inactive).

As for `C#CC(=O)Nc1cccc(Nc2nc3c(c(NCc4ccccc4)n2)CCCC3)c1`, the growth was -54.7% (active).

In the case of `C=COC(=O)CCCCCCCCC`, the growth was 100% (inactive).

Take `O=C(N/N=C\c1ccc([N+](=O)[O-])cc1)c1ccc2nc(-c3ccc(Br)cc3)[nH]c2c1`: the growth was -33% (active).

With `O=C1NCCC12CCN(c1c(Cl)cncc1-c1ccc(O)cc1)CC2`, the growth is 84.3% (inactive).

With `O=C(NCCO)Nc1ccc(-c2nc(N3CCOCC3)c3cccn3n2)cc1`, the growth is -24.2% (active).

With `O[C@H]1CO[C@H]2[C@@H]1OC[C@@H]2Oc1ccc(Nc2ccnc(Nc3ccc(O[C@H]4CO[C@H]5[C@@H]4OC[C@@H]5O)c(Cl)c3)n2)cc1Cl`, the growth was -7.19% (active).

Regarding `CN(C)CCC(=O)C1CC1`, the growth is 104% (inactive).

On to `CC(=O)OC[C@]12CC[C@@H](C(=O)/C=C/c3cccnc3)[C@@H]1[C@H]1CC[C@@H]3[C@@]4(C)CC[C@H](OC(C)=O)C(C)(C)[C@@H]4CC[C@@]3(C)[C@]1(C)CC2`, for which the growth was -44% (active).

For `NNC(=O)CCCCl`, the growth is 96% (inactive).

Turning to `O=C(Cc1ccc(OCc2ccccc2)cc1)NCc1ccc2c(c1)OCO2`, the growth was 81.5% (inactive).

As to `C=C(C)C(C(=O)OCC)(C(=O)OCC)C(C)C`, the growth is 109% (inactive).

Take `CCCc1cn(CC(=O)Nc2nc3ccccc3s2)nn1`: the growth is 110% (inactive).

On to `CC(C)(C)CC(C)(C)Nc1c(-c2c(O)c3ccccc3oc2=O)nc2c(Cl)cc(C(F)(F)F)cn12`, for which the growth is 92.2% (inactive).

Turning to `CC(COC(=O)c1ccccc1)N1CC2CCC(C1)O2` (stereo not given), the growth is 103% (inactive).

Consider `Cc1cc(I)nc2ccccc12`, for which the growth was 109% (inactive).

Take `O=C1Nc2ccc(Cl)cc2/C1=C/c1ccc(OCC(=O)c2ccc(Br)cc2)cc1`: the growth was 111% (inactive).

Consider `Cc1ccc(C(=O)Nc2cccc(C(F)(F)F)c2)cc1Nc1nc(-c2cnccn2)nc2c1cnn2C`, for which the growth was 104% (inactive).

Turning to `CC(C)c1ccc(-n2c(=S)[nH]c3sc4cc(O)ccc4c3c2=O)cc1`, the growth was 96.5% (inactive).

On to `C=C1CCC2C(C)(CO)C(O)CCC2(C)C1C/C=C1/C(=O)OCC1Oc1ccccc1C` (stereo not given), for which the growth was 60% (inactive).

With `NNC(=O)c1sc2nc(-c3cnccn3)cc(-c3cccs3)c2c1N`, the growth was 97.2% (inactive).

Turning to `CSc1nc2sc3cccc(Cl)c3n2c(=N)c1C#N`, the growth is 90.4% (inactive).

Take `COCCCNC1=C(C#N)C(=O)NC(c2cccs2)S1` (stereo not given): the growth is 93.8% (inactive).

As for `CCCNC(=O)c1ccc(S(N)(=O)=O)cc1`, the growth was 82.1% (inactive).

Consider `O=[N+]([O-])c1ccccc1Nc1ccc2ccccc2c1`, for which the growth is 80.4% (inactive).

In the case of `CC(C)(C)OC(=O)N1CCN(S(=O)(=O)/N=C2\NC(=O)NC2=C(Cl)Cl)CC1`, the growth is 63.7% (inactive).

Regarding `CNC(=O)c1cc(Oc2ccc3c(c2)sc2nc(-c4ccc(NC(=O)Nc5ccc(Cl)c(C(F)(F)F)c5)cc4)cn23)ccn1`, the growth was 93.9% (inactive).

Consider `Cc1cc(O)c2c(c1)C[C@H]1[C@@H]3CC[C@H]4CC(=O)CC[C@]4(C)[C@H]3CC(=O)[C@]21C`, for which the growth was 71.4% (inactive).

On to `NNC(=O)c1ccc(-n2nc(-c3ccccc3)c3ccccc32)cc1`, for which the growth is 38.3% (inactive).
